The campaign covered roughly 360,000 compounds. About 25,000 (6.9%) were called active. Entries that show only a call come without a potency. Not shown: some 9% with an inconclusive outcome. The sample holds actives, similar compounds and a random draw of the others, so the mix is not that of the screen. Calls follow the shape of the dose curve; as a rule, active = well fitted inhibition curve with a large enough effect; inconclusive = small, poorly fitted or top-dose-only effect; inactive = flat fitted curve, though single readings scatter.
Potency is read from the fitted curve at half-maximal effect.

Sequence of Luciferin 4-monooxygenase (Photinus pyralis) (P08659 whole entry, looked up): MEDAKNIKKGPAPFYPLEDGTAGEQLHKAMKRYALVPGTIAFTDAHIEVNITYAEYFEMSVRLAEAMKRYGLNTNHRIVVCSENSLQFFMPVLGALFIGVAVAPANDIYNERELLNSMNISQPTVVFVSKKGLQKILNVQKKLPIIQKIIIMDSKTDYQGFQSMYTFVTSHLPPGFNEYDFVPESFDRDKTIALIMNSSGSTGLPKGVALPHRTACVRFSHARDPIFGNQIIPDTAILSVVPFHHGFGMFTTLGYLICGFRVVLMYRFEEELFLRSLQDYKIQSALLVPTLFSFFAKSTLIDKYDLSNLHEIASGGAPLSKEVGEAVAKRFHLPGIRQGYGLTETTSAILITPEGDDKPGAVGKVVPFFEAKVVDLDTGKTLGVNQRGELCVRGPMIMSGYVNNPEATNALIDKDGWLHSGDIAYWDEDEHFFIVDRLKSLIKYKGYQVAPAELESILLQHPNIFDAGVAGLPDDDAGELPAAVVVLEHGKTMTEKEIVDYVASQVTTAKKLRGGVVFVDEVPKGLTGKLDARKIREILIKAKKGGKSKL

This experiment concerns the target Luciferin 4-monooxygenase (Photinus pyralis) (UniProt P08659). Kind of experiment: qHTS profiling assay for firefly luciferase inhibitor/activator using purifed enzyme and Km concentrations of substrates (counterscreen for miR-21 project). Also: nearly all actives have a fitted effect of over 55% in size. As to conditions: purified FLuc, luminescence inhibition; series mostly up to 57.5 µM. A digest of the protocol: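 Biochemical qHTS of compounds, final roughly 60 µM downward over six points, against 10 nM purified firefly luciferase using Km concentrations of substrates (10 uM D-luciferin, 10 uM ATP) in Tris acetate pH 7.5 buffer; luminescence output.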
For orientation: In qHTS, concentration-response curves come from the screen itself.
Take `COc1cc(N=Cc2c(O)[nH]c3ccccc23)cc(OC)c1OC`: the Potency entry was “inactive”. Regarding `COc1ccc(S(=O)(=O)c2c(Nc3ccc(C)cc3)sc(C(=O)c3ccc(C)cc3)c2N)cc1`, the Potency entry is “inactive”. Still for that read-out and setting: the entry for `COc1cc(OC)c(NC(=O)c2c3c(nn2C)-c2ccccc2SC3)cc1Cl` is “inactive”. Consider `CCCc1ccc(C(=O)COC(=O)CN2C(=O)NC3(CCCCC3C)C2=O)cc1` (stereo not drawn), for which the Potency is 26.9 µM (active). As for `COc1ccc(NS(=O)(=O)c2ccc(NC(=S)NC(=O)/C=C/c3ccc(C)cc3)cc2)nn1`, the Potency entry is “inactive”. `COc1ccc(OC)c(-n2nnc(-c3nc(-c4cc(OC)c(OC)c(OC)c4)no3)c2C)c1`: the Potency result was “inactive”. On to `COc1ccc(S(=O)(=O)/N=C2\C=C(NS(=O)(=O)c3ccccc3)C(=O)c3ccccc32)cc1`, for which the Potency was 15.1 µM (active).

Consider `CC(=O)Nc1ccc(NC(=O)c2ccc3c(c2)C(=O)N(c2ccccc2C)C3=O)cc1`, for which the Potency entry was “inactive”. The same measure, in the same setting: for `COc1ccc(C(=O)N2CCCN(C)CC2)c(OC)c1` the value was “inactive”; for `CCOC(=O)c1ccc(NC(=O)CCS(=O)(=O)c2ccc(C)cc2)cc1`, “inactive”; for `CCOCCCn1c(SCC(=O)Nc2ccc(CC)cc2)nc2ccccc2c1=O`, “inactive”. For the molecule `COc1ccc(-c2cc(=O)oc3cc(OCC(=O)N(C)C4CCS(=O)(=O)C4)ccc23)cc1` (stereo not drawn), the Potency result was “inactive”. With `O=C(Nc1ncccc1O)c1ccc(C(=O)c2ccccc2)cc1`, the Potency was 26.9 µM (active). On to `CCOc1ccc(OCC(=O)OC(C)C(=O)NC2CCCCC2C)cc1` (stereo not drawn), for which the Potency entry was “inactive”. Take `COc1ccc(-c2cc(C(=O)N(C)Cc3ccccc3)c3ccccc3n2)cc1`: the Potency was 10.7 µM (active). On to `CCCn1nc(NC(=O)C(C)C)c2cc3cc(OC)ccc3nc21`, for which the Potency result was “inactive”.

For the molecule `Cc1ccc(-n2nc(C)c3c(C)cc(=O)n(CC(=O)Nc4ccc(C(C)C)cc4)c32)cc1`, the Potency entry was “inactive”. On to `CC1CCc2c(sc3c2C2=NS(=O)(=O)CCN2C=N3)C1` (stereo not drawn), for which the Potency entry was “inactive”. As to `COc1ccc(NC(=O)CCCN2C(=O)CCn3nc(-c4cn(C)c5ccccc45)cc32)cc1OC`, the Potency entry is “inactive”.

Take `O=C(CSc1nc(=O)n2ccccc2n1)Nc1ccc2c(c1)OCCO2`: the Potency entry is “inactive”. Consider `COc1ccc(C2Sc3ccccc3NC3=C2C(=O)c2ccccc23)c(OC)c1OC` (stereo not drawn), for which the Potency entry is “inactive”. On the same count and under the same terms, the entry for `CCc1nnc(NC(=O)CCCSc2nc3ccccc3[nH]2)s1` is “inactive”.

For the molecule `O=C(NC1CC1)c1cccc(Br)c1`, the Potency result is “inactive”. For `O=C1C=C(c2cccc(Cl)c2)C[C@@H](c2ccc(F)cc2)C1`, the Potency entry was “inactive”. `Cc1[nH]n(C)c(=O)c1C(=O)c1c(-c2c(Cl)cccc2Cl)noc1C`: the Potency entry was “inactive”. As for `Cc1ccc(Nc2nc(CSc3nnc(-c4ccncc4)n3-c3ccccc3C)cs2)cc1`, the Potency is 21.3 µM (active). Regarding `O=C(NCc1ccccc1)C(=O)NCC1OCCN1S(=O)(=O)c1ccc(Br)cc1` (stereo not drawn), the Potency result is “inactive”. Still for that read-out and setting: for `C[C@@H]1O[C@@H](OC[C@H]2O[C@@H](Oc3c(-c4ccc(O)cc4)oc4cc(O)cc(O)c4c3=O)[C@H](O)[C@@H](O)[C@@H]2O)[C@H](O)[C@H](O)[C@H]1O` the value was “inactive”.

As for `Cc1ccc(/C=N/NC(=O)c2cc3ccccc3cc2O)o1`, the Potency is 9.53 µM (active). Take `COc1ccccc1OCc1ccc(C(=O)N2CCN(C)CC2)o1`: the Potency entry is “inactive”. For the molecule `CCc1ccccc1NC(=O)c1cc(-c2ccc3c(c2)OCO3)on1`, the Potency result was “inactive”.

As to `Cc1cc2nc(-c3ccc(NC(=O)c4cccnc4)cc3)oc2cc1C`, the Potency is 6.75 µM (active).

Consider `O=C(CCC1N=C2c3ccccc3N=C(SCc3ccccc3F)N2C1=O)NCCc1ccccc1` (stereo not drawn), for which the Potency entry is “inactive”. As for `CCCCOc1ccc(NC(=O)c2cc3c(n(-c4ccc(Cl)cc4)c2=O)CCCC3=O)cc1`, the Potency result is “inactive”.

Turning to `Cc1ccccc1Nc1scc(-c2ccc(Br)cc2)[n+]1-c1ccccc1C`, the Potency entry is “inactive”. For the molecule `O=C(NCCN1CCCC(O)C1)c1cc(COc2c(F)cccc2F)on1` (stereo not drawn), the Potency entry is “inactive”. Regarding `CCOC(=O)C1(Cc2ccccc2C)CCCN(C(=O)CCc2c(C)noc2C)C1` (stereo not drawn), the Potency result was “inactive”. As for `COC(=O)c1sc(NC(=O)c2csc3c2CCCC3)nc1C`, the Potency was 2.39 µM (active). For `COc1ccccc1CNC(=O)c1ccc(CS(=O)c2ccccc2Cl)o1` (stereo not drawn), the Potency entry is “inactive”. In the case of `COc1cccc(-c2nc(CS(=O)(=O)CC(=O)N3CCN(c4cc(C)ccc4C)CC3)c(C)o2)c1`, the Potency result is “inactive”.

Turning to `CC(=O)Nc1ccc(C(=O)Nc2nc(-c3cc(C)n(Cc4ccccc4)c3C)cs2)cc1`, the Potency result was “inactive”. For the molecule `CCC(=O)N1c2ccccc2CC1C(=O)N1CCN(c2cccc(OC)c2)CC1` (stereo not drawn), the Potency entry was “inactive”.

For `COc1ccccc1CNC(=O)COC(=O)CNS(=O)(=O)c1ccc(NC(C)=O)cc1`, the Potency result was “inactive”. On to `COc1ccc(NC(=O)CSc2nc3ccccc3[nH]2)cc1`, for which the Potency result is “inactive”. `Cc1cccc(OCCC(=O)Nc2ccccc2C(N)=O)c1`: the Potency result was “inactive”. As for `Cc1cc2c(cc3c(SCc4cccc(Cl)c4)nnc(C)n32)o1`, the Potency result was “inactive”. Still for that read-out and setting: the entry for `S=C(Nc1ccc2c(c1)OCO2)N1CCCC1` is “inactive”; for `S=c1[nH]c(-c2cccs2)cn1-c1ccccc1` it is “inactive”.

Regarding `Cc1ccc(/C=N/NC(=O)CN2CCN(Cc3ccccc3)CC2)s1`, the Potency result was “inactive”. For `O=C(Nc1ccc2oc(-c3ccccc3F)nc2c1)c1ccco1`, the Potency was 6.01 µM (active). Regarding `Cc1cc(=O)n(CC(=O)Nc2cccc([N+](=O)[O-])c2)c(-n2nc(C)cc2C)n1`, the Potency entry was “inactive”. On to `CCOc1ccccc1/C=N/NC(=O)CNC(=O)COc1ccccc1`, for which the Potency result was “inactive”.

On to `CCOc1ccc(C(=O)c2cn(Cc3ccc(F)cc3)c3ccc(F)cc3c2=O)cc1`, for which the Potency entry was “inactive”. On to `N#CCC(=O)N/N=C/c1cn(Cc2ccc3ccccc3c2)c2ccccc12`, for which the Potency result is “inactive”. As for `Cc1cnc(C(=O)OCC(=O)N2CCc3ccccc32)cn1`, the Potency result was “inactive”. The same measure, in the same setting: for `CCOC(=O)C1=C(c2ccccc2)Nc2ncnn2C1c1ccc(Cl)cc1` (stereo not drawn) the value was “inactive”; for `COc1ccc(CCNC(=O)c2ccccc2OCc2ccccc2)cc1`, “inactive”.

`Cc1ccccc1NC(=O)Cc1nc(COC(=O)c2ccc(C(F)(F)F)cc2)cs1`: the Potency entry is “inactive”. In the case of `COc1cc(Cl)c(C)cc1NC(=O)COC(=O)c1cc(SC)ccc1Cl`, the Potency result was “inactive”. Take `CCC(C)N(C(=O)CSc1nnnn1-c1ccccc1OC)C1CCS(=O)(=O)C1` (stereo not drawn): the Potency entry is “inactive”. On to `CN(C)c1nc(-c2cccnc2)nc(-c2ccc(Cl)cc2)c1C#N`, for which the Potency entry is “inactive”.

For the molecule `COc1cc(OC)cc(-c2c(-c3cccs3)c3cc(-c4ccc(OC)nc4)ccc3n2C)c1`, the Potency result was “inactive”. Same read-out and setting: for `CCOC(=O)CNC(=O)c1nn(-c2cccc(OC)c2)c(=O)c2ccccc12` the value was “inactive”; for `CCn1cc(C(=O)N(C)Cc2ccccc2)c(=O)c2cc(S(=O)(=O)N3CCCCCC3)ccc21`, “inactive”; for `O=C(CNC(=O)C1COc2ccccc2O1)N/N=C/c1cc(Br)c(O)c(Br)c1` (stereo not drawn), “inactive”. Take `CCc1ccc(C(=O)CC2(O)C(=O)N(CCc3ccccc3)c3ccc(Br)cc32)cc1` (stereo not drawn): the Potency entry was “inactive”. Turning to `CNC(=O)n1ccc(C(=O)N2CCCCC2)n1`, the activity change, negative = inhibition was 2.3% [at 2.3 µM] (inactive). In the case of `O=C(N/N=C/c1ccc(Br)o1)c1cncc(Br)c1`, the Potency result was “inactive”. Same read-out and setting: the figure for `O=C(Nc1ccc2c(c1)OCCO2)c1ccoc1` is 21.3 µM (active); for `N#CC(C#N)=CN=c1ccn(Cc2ccc(Cl)cc2Cl)cc1` it is “inactive”. Still for that read-out and setting: the entry for `O=C(NCC(c1ccc2c(c1)OCO2)N1CCN(c2ccccc2)CC1)C(=O)Nc1ccccc1F` (stereo not drawn) is “inactive”; for `CCC(=O)OCCNc1nc(-c2ccccc2)nc2ccccc12` it is “inactive”; for `COc1cc(/C=N/NC(=O)Nc2ccccc2)ccc1OCCOc1ccccc1C` it is “inactive”. Regarding `Clc1ccccc1SCc1nc2ccccc2[nH]1`, the Potency is 13.5 µM (active).

For the molecule `CC(=O)Nc1ccc(S(=O)(=O)N2CCN(c3ccccc3)CC2)cc1`, the Potency entry was “inactive”. Still for that read-out and setting: for `O=C(NC(Cc1ccccc1)C(=O)N1CCCC(C(F)(F)F)C1)c1ccccc1` (stereo not drawn) the value was “inactive”; for `COc1ccccc1C1=Nc2cccc3cccc(c23)N1`, 16.9 µM (active). For the molecule `COc1ccc(N=C(C)c2sc3ccccc3c2O)cc1`, the Potency was 0.601 µM (active). `O=C(CSc1nnc(-c2ccc(NS(=O)(=O)c3ccccc3)cc2)o1)NCC1CCCO1` (stereo not drawn): the Potency result is “inactive”.

As to `Fc1ccccc1/C=C1\CCCC2=C1Nc1ncnn1C2c1ccccc1F` (stereo not drawn), the Potency entry was “inactive”. Same read-out and setting: the entry for `Cn1c(=O)nc2n(-c3ccc(Br)cc3)c3cccc(Cl)c3cc-2c1=O` is “inactive”. On to `COc1cccc(C(=O)Nc2ccc(N3CCN(C(=O)c4ccco4)CC3)cc2)c1`, for which the Potency entry was “inactive”.

For the molecule `COc1ccc(NC(=O)c2cc(-c3cc(OC)c(OC)c(OC)c3)nc3ccccc23)c(OC)c1`, the Potency entry is “inactive”. As for `COc1ccc(C(C#N)Nc2ccc(C)cc2)cc1` (stereo not drawn), the Potency was 1.69 µM (active). Take `O=C(COC(=O)c1ccncc1)c1ccccc1`: the Potency was 23.9 µM (active). With `COc1cccc(CNC(=O)C(NS(=O)(=O)c2ccc3nc(C)sc3c2)C(C)C)c1` (stereo not drawn), the Potency result was “inactive”. The same measure, in the same setting: for `CC(C)C12CN3CC(C(C)C)(CN(C1)C3c1ccc(OCc3ccccc3)cc1)C2=O` (stereo not drawn) the value was “inactive”; for `COc1cccc(/C=C2/SC(=S)N(CC(=O)NC3C=CS(=O)(=O)C3)C2=O)c1` (stereo not drawn), 6.75 µM (active). Regarding `N#Cc1nc(/C=C/c2ccc(F)cc2)oc1NCc1ccc(F)cc1`, the Potency entry is “inactive”. Still for that read-out and setting: for `Cc1ccc(-n2c(SCC(=O)Nc3ccc4c(c3)OCO4)nnc2-c2ccoc2C)cc1` the value was “inactive”; for `Cc1ccc(NC(=O)CN(C)C(=O)c2cccc(S(=O)(=O)N3CCCC3)c2)cc1`, “inactive”; for `Cc1ccc(-c2cn3cc([N+](=O)[O-])ccc3n2)cc1`, 0.757 µM (active).

Regarding `COC(C[C@H](O)CC(=O)COCc1ccccc1)OC`, the Potency result is “inactive”. Consider `CC(=O)CCC(=O)c1ccc2ccccc2c1`, for which the Potency was 26.9 µM (active). `CSCCC(NC(=O)c1ccco1)C(=O)Nc1cc(C)ccn1` (stereo not drawn): the Potency was 15.1 µM (active). On the same count and under the same terms, the entry for `Cc1cc(C(=O)Nc2ccc(C)c(S(=O)(=O)N3CCOCC3)c2)c2ccccc2n1` is “inactive”; for `O=C(c1[nH]ncc1-c1ccc(Cl)cc1)C1CO1` (stereo not drawn) it is “inactive”. `O=C(Nc1c(Cl)cccc1Cl)C1CCC1`: the Potency entry is “inactive”. As for `CC(=O)c1ccc(-c2nnc(CCC(=O)N(C)Cc3cnc4ccccn34)o2)s1`, the Potency result is “inactive”. On the same count and under the same terms, the entry for `COC(=O)[C@H](CCSC)NC(=O)Nc1ccc(OC)cc1` is “inactive”. Regarding `COc1ccc(-c2nc3c4ccccc4n(CC(=O)Nc4ccc(C(C)=O)cc4)c(=O)n3n2)cc1`, the Potency result is “inactive”. In the case of `Cc1cc(NC(=O)CSc2nc3ccccc3n2CC(C)C)no1`, the Potency entry is “inactive”. `O=C(NNC(=S)NC(=O)c1cn(-c2ccccc2)nc1-c1ccccc1)c1ccncc1`: the Potency is 13.5 µM (active).

The record behind these values is PubChem BioAssay AID588342 (National Center for Advancing Translational Sciences (NCATS), 2011).
